Source: PubChem BioAssay AID1224921 (Broad Institute, 2016)
About 350 (25%) of roughly 1,400 compounds were called active. Inconclusive results (about 2%) are left out. The rule behind the calls is not given here. Only a sample is shown. Entries with a potency or affinity are not part of this list.

Assay: C. difficile growth inhibition, confirmation, 4-point retest (AID 1224921);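 note: plate controls were DMSO wells for no effect and levofloxacin 16 µg/mL wells for full effect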
Settings: Clostridioides difficile clinical isolate growth, OD600, 24 h, hits give low values; at 30 µM unless noted

Max activity, inactive:
CCCC(=O)Nc1ccc2c(c1)C(=O)N(C)C[C@H](OC)[C@H](C)CN(Cc1ccc(F)cc1)[C@H](C)CO2 22.5%
CC(C)CC#Cc1ccc2c(c1)O[C@H](CN(C)Cc1ccc3c(c1)OCO3)[C@H](C)CN([C@H](C)CO)S2(=O)=O 43.6%
COc1ccccc1CNC(=O)C[C@@H]1C[C@@H]2c3cc(NC(=O)NC4CCCC4)ccc3O[C@@H]2[C@@H](CO)O1 -8.98% [at 1.8 µM]
C[C@H](CO)N1C[C@H](C)[C@H](CN(C)C(=O)NC2CCCCC2)Oc2cc(C#Cc3ccc(F)cc3)ccc2S1(=O)=O 14.3%
COc1cccc(-c2ccc3c(c2)O[C@H](CN(C)Cc2cccnc2)[C@@H](C)CN([C@@H](C)CO)S3(=O)=O)c1 21.5%
CO[C@@H]1CN(C)C(=O)c2ccc(NC(=O)NC(C)C)cc2OC[C@@H](C)N(C(=O)NC(C)C)C[C@@H]1C 16.7%
C[C@H]1CN([C@@H](C)CO)S(=O)(=O)c2ccc(C#CC3CCCC3)cc2O[C@H]1CN(C)C(=O)Cc1ccccc1 16.1%
CCCNC(=O)C[C@@H]1CC[C@H]2[C@H](COc3ccc(NC(=O)c4cccc(Cl)c4)cc3C(=O)N2C)O1 -10.6% [at 8 µM]
C=CCOC(=O)[C@H]1[C@@H]2C(=O)O[C@@H](c3ccccc3)[C@@H](c3ccccc3)N2[C@@H](c2ccc(OCCOC(=O)[C@H]3C[C@H]4C(=O)N5CCC[C@H]5C(=O)N4[C@H]3c3cccc(OCCO)c3)cc2)[C@]12C(=O)Nc1ccccc12 -23.8% [at 8 µM]
C[C@@H]1CN([C@@H](C)CO)S(=O)(=O)c2ccc(-c3cncnc3)cc2O[C@H]1CN(C)C(=O)CC1CC1 -11% [at 8 µM]
CN(C)CC(=O)N1[C@H](C#N)[C@@H](c2ccc(/C=C/c3ccccc3)cc2)[C@H]1CO 19.5%
CO[C@H]1CN(C)C(=O)c2ccc(NC(=O)c3ccccc3F)cc2OC[C@@H](C)N(CC2CC2)C[C@H]1C 9.45%
CCCNC(=O)Nc1ccc2c(c1)OC[C@@H](C)N(Cc1ccccc1)C[C@@H](C)[C@H](OC)CN(C)C2=O 40.4%
C[C@H](CO)N1C[C@H](C)[C@@H](CN(C)C(=O)c2ccccc2)OCCCC[C@H](C)Oc2ccc(NC(=O)Nc3cccc4ccccc34)cc2C1=O 39.2%
CNC[C@@H]1OCCCC[C@@H](C)Oc2ccc(NC(=O)Nc3cccc4ccccc34)cc2C(=O)N([C@H](C)CO)C[C@H]1C 27.3%
CNC[C@@H]1OCCCC[C@H](C)Oc2ccc(NC(=O)Nc3ccc(C(F)(F)F)cc3)cc2C(=O)N([C@@H](C)CO)C[C@@H]1C 52.5% [at 8 µM]
CNC[C@H]1OCCCC[C@@H](C)Oc2ccc(NC(=O)Nc3ccc(C(F)(F)F)cc3)cc2C(=O)N([C@@H](C)CO)C[C@H]1C 33.8% [at 8 µM]
C[C@@H]1CCCCO[C@@H](CN(C)S(=O)(=O)c2ccccc2)[C@@H](C)CN([C@H](C)CO)C(=O)c2cc(NC(=O)Nc3ccc(C(F)(F)F)cc3)ccc2O1 12.1% [at 8 µM]
